Assay results as given in ChEMBL document CHEMBL3988442, “University of Dundee, Small-Polar-MMV Screening Library” (2021).
For some assays here: Measured potencies and affinities stand elsewhere.

Assays:
Set-up in all cases: scale not given: direction of the effect not stated beside the values
[1] = biological target: Protein translocase subunit SecA (Escherichia coli (strain K12)) (UniProt P10408); assay: Assay to Identify E. coli SecA ATPase Inhibitors; type: functional; conditions: 30 µM
[2] = biological target: T1, Ubiquitin-activating enzyme e1, putative (Leishmania donovani (strain BPK282A1)) (UniProt E9BSI1); assay: Leishmania donovani Ubiquitin Activating Enzyme (LdE1); type: functional; conditions: 30 µM
T1 sequence (whole entry): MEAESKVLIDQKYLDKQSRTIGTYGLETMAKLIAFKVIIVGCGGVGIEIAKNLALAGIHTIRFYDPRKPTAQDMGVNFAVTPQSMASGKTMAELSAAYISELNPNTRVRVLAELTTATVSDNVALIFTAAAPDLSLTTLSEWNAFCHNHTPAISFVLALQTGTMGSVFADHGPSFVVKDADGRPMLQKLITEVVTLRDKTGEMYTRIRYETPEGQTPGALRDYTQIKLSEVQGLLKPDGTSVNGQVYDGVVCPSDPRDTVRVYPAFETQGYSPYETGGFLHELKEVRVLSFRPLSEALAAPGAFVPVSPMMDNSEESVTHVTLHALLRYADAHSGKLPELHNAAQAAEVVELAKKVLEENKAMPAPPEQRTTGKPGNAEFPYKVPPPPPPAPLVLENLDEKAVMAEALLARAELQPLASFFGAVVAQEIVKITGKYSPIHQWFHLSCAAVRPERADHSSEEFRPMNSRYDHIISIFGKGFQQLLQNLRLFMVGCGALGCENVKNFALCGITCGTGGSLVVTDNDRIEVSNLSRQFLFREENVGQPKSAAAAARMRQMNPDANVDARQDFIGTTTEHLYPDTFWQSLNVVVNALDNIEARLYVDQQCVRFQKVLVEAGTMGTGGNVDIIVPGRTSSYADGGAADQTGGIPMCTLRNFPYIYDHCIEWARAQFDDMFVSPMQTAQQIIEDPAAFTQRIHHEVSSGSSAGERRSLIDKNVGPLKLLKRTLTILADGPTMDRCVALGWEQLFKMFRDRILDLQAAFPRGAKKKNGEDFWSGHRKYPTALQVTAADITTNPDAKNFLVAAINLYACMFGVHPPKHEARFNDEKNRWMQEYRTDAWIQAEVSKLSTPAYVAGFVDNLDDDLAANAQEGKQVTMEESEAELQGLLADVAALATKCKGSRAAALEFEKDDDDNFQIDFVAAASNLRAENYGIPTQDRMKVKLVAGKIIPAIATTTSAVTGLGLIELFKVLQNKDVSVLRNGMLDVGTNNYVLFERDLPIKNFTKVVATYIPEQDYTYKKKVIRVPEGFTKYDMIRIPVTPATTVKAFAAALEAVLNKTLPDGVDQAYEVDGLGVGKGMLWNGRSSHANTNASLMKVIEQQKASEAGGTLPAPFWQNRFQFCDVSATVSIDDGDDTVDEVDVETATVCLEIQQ

[3] = biological target: AMP-activated protein kinase, AMPK (Homo sapiens) (UniProt P54646+O43741+P54619+Q9UGJ0+Q9Y478+Q13131+Q9UGI9); assay: AMP-dependent Kinase enzyme assay. An in vitro enzyme assay that detects ADP turnover that is directly proportional to AMPK activity. This uses naive AMPK that is activated during the assay with MK-8722; type: functional; conditions: 30 µM
[4] = biological target: Sialic acid-binding Ig-like lectin 9 (Homo sapiens) (UniProt Q9Y336); assay: Hs-Siglec9 ALPHAscreen SOP 20170721; conditions: 10 µM
Sequence of Sialic acid-binding Ig-like lectin 9 (Homo sapiens) (Q9Y336 whole entry): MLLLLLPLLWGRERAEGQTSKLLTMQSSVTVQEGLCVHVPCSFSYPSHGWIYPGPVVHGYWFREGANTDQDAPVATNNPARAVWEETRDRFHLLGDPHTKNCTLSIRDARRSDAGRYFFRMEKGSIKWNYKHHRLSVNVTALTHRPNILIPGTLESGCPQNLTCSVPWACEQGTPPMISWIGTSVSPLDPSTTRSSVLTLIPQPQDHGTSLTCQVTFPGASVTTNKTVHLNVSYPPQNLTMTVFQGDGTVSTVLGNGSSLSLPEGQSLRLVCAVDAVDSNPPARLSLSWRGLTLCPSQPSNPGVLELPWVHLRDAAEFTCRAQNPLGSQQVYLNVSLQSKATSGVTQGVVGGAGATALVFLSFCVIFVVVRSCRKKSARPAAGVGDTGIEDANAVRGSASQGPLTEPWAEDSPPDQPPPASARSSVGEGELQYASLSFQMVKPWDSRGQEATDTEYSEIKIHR

Trypanosoma cruzi = assay: Trypanosoma cruzi phosphomannomutase and mannose-1-phosphate guanylyltransferase assay; type: functional; conditions: 10 µM
[5] = biological target: T2, Arginase-2, mitochondrial (Homo sapiens) (UniProt P78540); assay: in vitro enzyme assay to detect the production of urea directly proportional to the activity of Arginase II; type: functional; conditions: 33.3 µM; also: in the data most compounds retested in dose-response had high values
T2 sequence (whole entry): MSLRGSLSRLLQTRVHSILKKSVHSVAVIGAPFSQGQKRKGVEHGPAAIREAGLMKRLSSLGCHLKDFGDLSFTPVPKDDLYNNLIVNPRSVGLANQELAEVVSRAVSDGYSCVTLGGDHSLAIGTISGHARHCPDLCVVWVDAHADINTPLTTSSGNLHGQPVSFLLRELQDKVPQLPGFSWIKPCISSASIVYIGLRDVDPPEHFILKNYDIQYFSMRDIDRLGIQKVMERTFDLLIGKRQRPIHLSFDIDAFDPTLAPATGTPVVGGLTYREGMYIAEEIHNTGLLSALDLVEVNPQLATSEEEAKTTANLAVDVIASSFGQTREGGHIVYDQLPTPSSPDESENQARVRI

[6] = biological target: T3, Proteasome subunit beta (Trypanosoma cruzi) (UniProt O96673); assay: Trypanosoma cruzi proteasome chymotrypsin-like activity (TcProtChymo) assay.; also: in the data most compounds retested in dose-response had high values; type: functional; conditions: 9.37 µM
T3 sequence (whole entry): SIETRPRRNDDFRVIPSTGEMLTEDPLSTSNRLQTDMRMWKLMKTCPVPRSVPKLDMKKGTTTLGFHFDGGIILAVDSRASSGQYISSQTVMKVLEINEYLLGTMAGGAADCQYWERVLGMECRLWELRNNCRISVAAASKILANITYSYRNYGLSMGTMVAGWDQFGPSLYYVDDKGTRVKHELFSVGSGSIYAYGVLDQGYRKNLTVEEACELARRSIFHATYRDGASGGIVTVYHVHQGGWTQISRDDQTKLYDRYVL

Homo sapiens = species on record: Homo sapiens; assay: To identify inhibition of the IFN signalling (Jak-Stat) pathway via expression of an eGFP reporter gene under the control of an IFN-stimulated response element (ISRE) containing MxA promoter.; type: functional; conditions: 30 µM
[7] = biological target: T4, Tyrosyl-tRNA synthetase, putative (Trypanosoma cruzi (strain CL Brener)) (UniProt Q4DSP6); assay: Trypanosoma cruzi tyrosyl tRNA synthetase (TcYRS) _High Tyrosine SOP; type: functional; conditions: 30 µM; also: in the data most compounds retested in dose-response had high values
T4 sequence (whole entry): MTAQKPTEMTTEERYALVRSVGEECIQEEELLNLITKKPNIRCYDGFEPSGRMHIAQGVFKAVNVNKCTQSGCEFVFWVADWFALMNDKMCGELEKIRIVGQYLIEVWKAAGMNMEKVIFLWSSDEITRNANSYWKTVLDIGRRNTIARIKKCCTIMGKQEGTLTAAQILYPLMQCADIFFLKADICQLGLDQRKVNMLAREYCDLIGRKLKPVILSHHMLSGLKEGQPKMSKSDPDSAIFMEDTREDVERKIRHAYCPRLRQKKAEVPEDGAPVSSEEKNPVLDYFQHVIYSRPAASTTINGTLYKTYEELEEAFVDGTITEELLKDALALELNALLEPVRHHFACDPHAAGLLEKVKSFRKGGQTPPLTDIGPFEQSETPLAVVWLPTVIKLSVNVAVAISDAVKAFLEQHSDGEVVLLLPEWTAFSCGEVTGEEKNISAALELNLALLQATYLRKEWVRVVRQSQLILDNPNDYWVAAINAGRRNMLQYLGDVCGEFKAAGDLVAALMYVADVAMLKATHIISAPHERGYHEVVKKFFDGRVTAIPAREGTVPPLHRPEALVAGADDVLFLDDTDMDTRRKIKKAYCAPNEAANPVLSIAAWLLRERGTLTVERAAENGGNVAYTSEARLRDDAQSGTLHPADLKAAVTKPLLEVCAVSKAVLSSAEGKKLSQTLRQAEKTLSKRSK

[8] = biological target: T4, Tyrosyl-tRNA synthetase, putative (Trypanosoma cruzi (strain CL Brener)); assay: Trypanosoma cruzi tyrosyl tRNA synthetase (TcYRS) SOP; type: functional; conditions: 30 µM
[9] = biological target: Chromo domain-containing protein 1 (Saccharomyces cerevisiae (strain ATCC 204508 / S288c) (Baker's yeast)) (UniProt P32657); assay: ScCHD-1 Enzyme Inhibition Assay; type: functional; conditions: 30 µM; also: in the data most compounds retested in dose-response had high values
Sequence of Chromo domain-containing protein 1 (Saccharomyces cerevisiae (strain ATCC 204508 / S288c) (Baker's yeast)) (P32657 whole entry, the tested form may be a part): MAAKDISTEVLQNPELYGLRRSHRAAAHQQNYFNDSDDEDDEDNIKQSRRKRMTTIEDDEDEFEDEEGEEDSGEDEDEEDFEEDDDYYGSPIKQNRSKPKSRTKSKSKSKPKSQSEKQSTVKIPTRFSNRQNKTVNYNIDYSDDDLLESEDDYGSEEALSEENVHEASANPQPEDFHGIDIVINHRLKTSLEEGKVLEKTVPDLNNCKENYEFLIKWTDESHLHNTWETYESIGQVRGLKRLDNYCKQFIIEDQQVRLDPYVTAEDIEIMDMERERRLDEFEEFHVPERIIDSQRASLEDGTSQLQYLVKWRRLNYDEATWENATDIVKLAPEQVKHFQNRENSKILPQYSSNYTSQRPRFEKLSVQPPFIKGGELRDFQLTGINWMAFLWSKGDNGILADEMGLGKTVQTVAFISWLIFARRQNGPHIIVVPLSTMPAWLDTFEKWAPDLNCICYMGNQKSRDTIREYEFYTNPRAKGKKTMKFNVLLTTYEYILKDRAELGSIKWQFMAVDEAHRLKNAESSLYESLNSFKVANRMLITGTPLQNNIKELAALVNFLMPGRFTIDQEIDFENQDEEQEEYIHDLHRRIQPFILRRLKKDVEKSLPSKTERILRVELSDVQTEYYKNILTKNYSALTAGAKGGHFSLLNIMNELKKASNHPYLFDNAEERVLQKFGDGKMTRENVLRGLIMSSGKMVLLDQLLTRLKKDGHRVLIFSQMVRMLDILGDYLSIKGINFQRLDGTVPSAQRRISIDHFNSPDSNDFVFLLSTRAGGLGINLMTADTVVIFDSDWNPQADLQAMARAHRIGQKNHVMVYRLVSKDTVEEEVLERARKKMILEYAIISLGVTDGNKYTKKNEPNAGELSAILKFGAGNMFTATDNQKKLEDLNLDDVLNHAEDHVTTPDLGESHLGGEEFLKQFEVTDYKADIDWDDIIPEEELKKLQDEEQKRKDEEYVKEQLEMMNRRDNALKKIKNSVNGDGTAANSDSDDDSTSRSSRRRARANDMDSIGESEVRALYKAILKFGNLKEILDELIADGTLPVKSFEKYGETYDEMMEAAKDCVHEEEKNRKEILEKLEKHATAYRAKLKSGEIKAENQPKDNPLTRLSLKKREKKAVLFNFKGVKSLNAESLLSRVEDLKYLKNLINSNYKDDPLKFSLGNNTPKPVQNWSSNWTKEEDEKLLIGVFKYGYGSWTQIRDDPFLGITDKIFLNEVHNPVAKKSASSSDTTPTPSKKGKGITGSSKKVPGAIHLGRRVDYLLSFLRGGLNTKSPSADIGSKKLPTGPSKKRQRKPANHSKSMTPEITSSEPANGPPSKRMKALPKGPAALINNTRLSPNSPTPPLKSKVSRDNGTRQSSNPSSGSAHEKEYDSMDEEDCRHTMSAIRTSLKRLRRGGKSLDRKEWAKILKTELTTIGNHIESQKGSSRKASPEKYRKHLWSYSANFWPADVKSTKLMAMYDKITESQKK

Sequence of Protein translocase subunit SecA (Escherichia coli (strain K12)) (P10408 whole entry): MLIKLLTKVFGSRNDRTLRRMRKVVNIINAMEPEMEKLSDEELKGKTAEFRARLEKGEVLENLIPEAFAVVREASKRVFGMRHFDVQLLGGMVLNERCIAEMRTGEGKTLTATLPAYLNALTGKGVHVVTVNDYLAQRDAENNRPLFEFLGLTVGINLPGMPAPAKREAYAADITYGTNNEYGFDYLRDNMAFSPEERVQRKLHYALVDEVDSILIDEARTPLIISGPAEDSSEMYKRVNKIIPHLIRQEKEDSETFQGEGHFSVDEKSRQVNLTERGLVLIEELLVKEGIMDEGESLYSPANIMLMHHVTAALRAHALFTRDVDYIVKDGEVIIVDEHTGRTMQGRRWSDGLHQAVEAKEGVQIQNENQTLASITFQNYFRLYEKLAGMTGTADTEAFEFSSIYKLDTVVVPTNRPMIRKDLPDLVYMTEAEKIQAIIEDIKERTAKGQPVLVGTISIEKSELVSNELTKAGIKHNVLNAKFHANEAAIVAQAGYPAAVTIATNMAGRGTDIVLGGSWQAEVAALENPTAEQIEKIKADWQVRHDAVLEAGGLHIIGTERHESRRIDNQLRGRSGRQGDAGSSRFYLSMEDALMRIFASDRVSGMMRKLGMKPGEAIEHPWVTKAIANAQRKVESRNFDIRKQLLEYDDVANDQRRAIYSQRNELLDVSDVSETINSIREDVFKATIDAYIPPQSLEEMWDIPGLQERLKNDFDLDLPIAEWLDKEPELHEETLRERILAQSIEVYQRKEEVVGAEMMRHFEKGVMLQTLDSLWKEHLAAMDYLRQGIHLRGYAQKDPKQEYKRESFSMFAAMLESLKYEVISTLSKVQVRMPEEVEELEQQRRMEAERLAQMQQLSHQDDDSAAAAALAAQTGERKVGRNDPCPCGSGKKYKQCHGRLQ

SMILES	Percent Effect [1] [%]	Percent Effect [2] [%]	Percent Effect [3] [%]	Percent Effect [4] [%]	Percent Effect (Trypanosoma cruzi) [%]	Percent Effect [5] [%]	Percent Effect [6] [%]	Percent Effect (Homo sapiens) [%]	Percent Effect [7] [%]	Percent Effect [8] [%]	Percent Effect [9] [%]
O=C(c1ccc2c(c1)COC2)N1CCC(Nc2cccnn2)CC1	-4.96	13	-6.23	11.4	5.06	-3.56	1.52	21.5	8.74	24.4	-7.05
CC(NC(=O)c1nc(=O)[nH][nH]1)c1ccc(OCC2CC2)c(F)c1 (stereo not given)	-5.77	10.5	-0.945	-1.85	4.58	-3.55	4.7	4.1	5.32	10.4	-13.1
O=C(NCCOc1ccc2c(c1)OCO2)C1CC(=O)N(CC2CC2)C1 (stereo not given)	-2.83	18.4	1.65	-9.9	6.82	0	9.56	-20.7	6.4	23.5	-7.44
Cc1noc([C@H]2C[C@H]3OCC[C@H]3N(S(=O)(=O)C3CC3)C2)n1	0.988	11	-4.86	7.79	-1.19	-1.6	16.7	3.43	9.38	18.5	-0.433
CCC(=O)N1CC[C@@H](c2ccc3ccccc3c2)[C@H](O)C1	-3.58	8	-2.44	14.3	5.94	24	16.2	11.8	4.92	11.1	-8.24
COc1ncccc1C(=O)Nc1nc2c(s1)CN(S(=O)(=O)C1CC1)CC2	-8.71	0	25.5	-2.45	-4.9	1.82	29.8	21.4	3.23	5	102
CN(C)C(=O)CC1CC2(CCNCC2)c2cc(F)ccc21 (stereo not given)	-1.58	-5.41	8.49	-3.96	-6.35	-2.23	21	-0.894	-2.16	0	1.02
N#Cc1cccnc1NCCNC(=O)N1CCCC(C(F)(F)F)C1 (stereo not given)	-0.35	10.8	-2.73	11.1	4.83	13.3	19	23.4	4.76	19.5	-4.05
CCOc1ccnc(N2CCN(C(=O)c3cccc(C#N)c3)CC2)n1	-7.73	13.2	-3.41	8.57	-1.77	-2.88	3.47	8.64	2.46	11.1	2.13
CCN(CC1CCOC1)C(=O)c1ccccc1N1CCOCC1 (stereo not given)	-3.71	23.7	-4.13	-10.1	-3.08	1.8	4.82	12.3	5.42	11.1	-5.45
